Among the data in PubChem BioAssay AID1508600 (Functional Genomics Laboratory (NCATS/FGL), 2020) are z-score values, retold here.

Screen size: about 53,000 sequences; about 3,700 (7%) were called active.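 How the source made its calls: active means gene knockdowns whose robust z-score for IL-1 alpha signal is at least 2 or at most -2, so actives lie on both sides; inactive means the rest.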 The full list was thinned out, with actives kept by preference.

A short description of the test: Components of the Cytosolic LPS Sensing Pathway: Gene Identification via Genome-wide siRNA Screen.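 Further: robust z of the log signal after scaling to non-targeting control siRNA wells of the plate.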 Conditions: RAW264.7 macrophages, IL-1a HTRF, actives lie on both sides, screened at 100 nM (by protocol), cells primed 5 h with Pam3CSK4 first. In a few lines: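 Using IL-1a HTRF as read-out, the screen measured release from RAW264.7 cells after 48h siRNA knockdown (100 nM), 5 h Pam3CSK4 priming and 24 h cytosolic LipidA. Values were expressed relative to negative-control wells as robust z-scores.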
For orientation: Time-resolved FRET reads energy transfer from a long-lived donor to a nearby acceptor.
With CGUUUCAGAGUGUUUGUGGTT against Lgalsl, the z-score was -0.173 (inactive).

Consider GGAAGAUGAUGUUUUAGGUTT against Pde7a, for which the z-score is 0.271 (inactive).

“GCUGCUUUCUUUGGAGGACTT against Olfr484”: the z-score is 2.27 (active).

As to GGUUUGUAGAGGCAUCAAGTT against Snph, the z-score was -0.13 (inactive).

Turning to GCCCACCUAAACCAACAGUTT against Dap, the z-score is 0.989 (inactive).

For the sequence GGUGAAUGUAUAAGUUAUGTT against Icam1, the z-score was 1 (inactive).

For the sequence GGUGGUGAAUAUGAUGAUATT against Tsr1, the z-score is -0.712 (inactive).

Take GGAAAAAUGGAAACCUAAGTT against Nipal3: the z-score was 1.16 (inactive).

Turning to GGAGAAGAAAGCAAAAACCTT against Ing1, the z-score is -2.11 (active).

As for GCCACUUUAGUAUGGAAUGTT against Nxt1, the z-score is 0.822 (inactive).

In the case of GGUUUCGUAUAAAUUCUCUTT against Ank, the z-score was 1.53 (inactive).

On to GCGUAUUUGGUGUUAAAAATT against Iars, for which the z-score is 0.417 (inactive).

Turning to GCGAAUCUCCUCCUAGUGATT against Arhgap28, the z-score was -0.0218 (inactive).

For GGCAAGAAAAACACUUUAUTT against Parp3, the z-score was 1.85 (inactive).

As to CGACUCUUGCCUGUUCGUGTT against Adamtsl5, the z-score is -2.48 (active).

Take GCAAUAACCCAAUUCCUGATT against Phex: the z-score is 0.179 (inactive).

Consider GGACUUCUCUGUGAAGAUGTT against Ctsf, for which the z-score is -0.129 (inactive).

With GCUGGACCCACACAAAAAGTT against Rhbdl3, the z-score is -0.0513 (inactive).

With GCAACACGUACGAGCUCAATT against Pou2af1, the z-score was -0.926 (inactive).

Turning to GGCCCUUCCAGAAGAUACATT against Speer3, the z-score was -1.1 (inactive).

With GGGAAAAUGGAAAAUACAUTT against Emc3, the z-score is 2.59 (active).

With CCUAUAACAUCCACCUUCATT against Yipf3, the z-score is -0.508 (inactive).

In the case of “GGACUUUGAGAAAGCAUUCTT against Pck1”, the z-score is -2.03 (active).

Take CGUGUUUAGGAAAAAUUGUTT against 2510039O18Rik: the z-score is -0.398 (inactive).

As for GGAAAUUGUUGUUUCCCGUTT against Sf3b3, the z-score is -1.45 (inactive).

GGGAAGAAAUCAACGAUAATT against Gpa33: the z-score is -0.0673 (inactive).

On to GCAGAUCGUGCGGAUCUUGTT against Bcdin3d, for which the z-score is 2.1 (active).

For the sequence GCCUUAAUACUCACCAGGGTT against Zscan2, the z-score is 0.702 (inactive).

Regarding CGAGUGUUGAAUAUUGUGATT against Gpr65, the z-score was 0.158 (inactive).

Turning to GGCAGUUGAUUCCUUUAAATT against Baz1a, the z-score is 0.0425 (inactive).

With GCCUAUUGGCCUGAUAUGUTT against Gpr141b, the z-score was 0.173 (inactive).

On to CCCGGAAUAAGACAAUUUCTT against Olfr788, for which the z-score is 0.282 (inactive).

GGAUGAAGAUGAAAAAGAUTT against Hoxc9: the z-score is -0.247 (inactive).

Consider GCUAUGUGAAUUUGUAUGATT against Parp11, for which the z-score is 0.398 (inactive).

As to CGAAGAAUGACGAUGAUAUTT against Ppp4r3a, the z-score is -2.41 (active).

For GGUCCUUGUACAACCACCCTT against Acd, the z-score was 0.516 (inactive).

GGCACUCAGCAAGAUUGUATT against Nr2c2ap: the z-score was -0.28 (inactive).

Regarding GCCAAGUGGUGACAUCAACTT against Ralgds, the z-score was 2.7 (active).

Take CGCAGAGAGUAGAAAAUUGTT against Pdia5: the z-score is -0.428 (inactive).

With GGAAGACCUUGUGUUUGCATT against Mmp13, the z-score is -0.692 (inactive).

On to GCAUCCAUCAAAUCAAAAUTT against Met, for which the z-score is 3.03 (active).

For the sequence GGAAGACAACUGAACAUUUTT against Ralgds, the z-score was 0.837 (inactive).

Regarding GGAUAACCUAAUGUAGAUATT against Nphs2, the z-score was -0.0675 (inactive).

GGUAGAUCAGUAAUAGUUATT against Glrb: the z-score is 0.837 (inactive).

Regarding GGAGCCUUUAAUCUCAUUATT against Wbp1, the z-score is -0.463 (inactive).

GCCUUUAUAGUCUUAAGCATT against Ndc1: the z-score was -0.209 (inactive).

Consider GGAGGUACCACAAAAGGCATT against Kif2c, for which the z-score was 0.0217 (inactive).

In the case of GGACUGUGGAUAACCUGCUTT against Hspb2, the z-score was -2.55 (active).

For CCAUACAUCAGUACUUACCTT against Olfr553, the z-score is 0.477 (inactive).

For the sequence CCCUUAGGGAGUGCUGUGATT against Gc, the z-score is -1.85 (inactive).

As for CGCAGCGACCAGCUUUCAATT against Srebf2, the z-score was 0.789 (inactive).

In the case of GGCUAAAACAAGUGAAUGGTT against Gli3, the z-score is -0.619 (inactive).

In the case of AGGACUAGGGAUCCUAAUUTT against Ubl5, the z-score is -0.74 (inactive).

With CGGGAAAUUUCUAUUGGACTT against Akr1c12, the z-score was 0.312 (inactive).

Regarding “GGUUUGCUGAGAAAUUAACTT against Btg3”, the z-score was 0.958 (inactive).

With CCCAGAUACCUGGAAAACGTT against Fam189a1, the z-score is -2.17 (active).

For GGGAGGAAAUGAAUGAAUUTT against Gypc, the z-score is 0.686 (inactive).

As for CCUGGGUUGGAUAAAACUUTT against 6030458C11Rik, the z-score was -0.0611 (inactive).

Regarding GGAAUUCGAUGCAUUUGUATT against Il18rap, the z-score is -0.34 (inactive).

For the sequence CCAAAGAUACCAUAGGAUUTT against Zc3h12a, the z-score is 1.05 (inactive).

Take CCCUGGCCAAACAUAGUGGTT against Efcab12: the z-score was 0.278 (inactive).

Turning to GGCGAUUAAACUAUACAUUTT against Rrm2, the z-score was 0.0358 (inactive).

With GGUUCUAAUUAGAGAAACATT against Tcte1, the z-score was 0.461 (inactive).

Consider CCGUGAUCCCUUUUCACCATT against 6030445D17Rik, for which the z-score was -2.26 (active).

Consider GCCUUGGUCCUUAAAUAUATT against Slc7a2, for which the z-score was -0.414 (inactive).

GGAGAUCCAGGCAAUUUUUTT against Pink1: the z-score is 0.779 (inactive).

GGUCUGGUGGAGUUGAGAATT against Ccdc80: the z-score was -0.617 (inactive).

For the sequence GCGGUCCAUCAUCAAACUCTT against Rpap2, the z-score was -1.3 (inactive).

As for GGUUAUUUCCCUGUUUUCATT against Olfr532, the z-score was 1.5 (inactive).

Consider CCAUUUAAUCCAUAUUUCCTT against Gnao1, for which the z-score was -2.05 (active).

Turning to GCUUGUGGAUUCGAUUUGGTT against Gtf3c5, the z-score is 0.485 (inactive).

In the case of GCCACGGCCAGUAAAACAUTT against Cdcp1, the z-score was 0.335 (inactive).

As to GGAGAUGGCACAGUCAGUCTT against Slc22a8, the z-score was -0.338 (inactive).

GGUCUCAGUUUCUCAGAAUTT against Siglece: the z-score is -1.62 (inactive).

For GGACUAUGUGGCCCAGUGUTT against Nat8f5, the z-score was -1.11 (inactive).

As for CGUCAAUGAAUUCGACUCUTT against Pnlip, the z-score is 0.348 (inactive).

In the case of GGUAUGCUCUCUGUUGACUTT against Olfr922, the z-score was 0.472 (inactive).

In the case of GGUAUCUGUGCAAGGGCAATT against Defb5, the z-score was 2.07 (active).

Turning to UCAGCGAGCUUUAACCUUUTT against Olfr1028, the z-score was 0.26 (inactive).

Take GCCAGCCUAAAAAAGAUACTT against Eef1g: the z-score is 0.254 (inactive).

Consider GAUCAAAGCGGCGUACUACTT against Dnajc30, for which the z-score was 0.738 (inactive).

On to GCCGAGAGAGCCAAUACAATT against Tbc1d16, for which the z-score is 0.248 (inactive).

Regarding GCAGUAGGUUGCACACAUATT against Art1, the z-score was -2.11 (active).

GGAAAACUGCGUUUGGAAATT against Neil3: the z-score was 0.387 (inactive).

Regarding GGAAAAAAACUUGCUGGAUTT against Ppp3ca, the z-score is -0.681 (inactive).

Consider CCCACACAAUUCUCAUGGGTT against Olfr366, for which the z-score is 0.661 (inactive).

GGUACAAAGCCAUUGUACGTT against Grpr: the z-score was -0.381 (inactive).

Regarding GGAGAACUCUUUCAGAUUCTT against Stk36, the z-score is 0.957 (inactive).

For the sequence GGUGGAAUAUAUUGAGUAUTT against Fam199x, the z-score is 0.251 (inactive).

With GACAGCAACGUGAAAUUAGTT against Xlr, the z-score is -0.828 (inactive).

In the case of GGGCUGACCAGUUUGAGUATT against Polr2h, the z-score is -2.7 (active).

Regarding CCCAAAUACCUACCAUCUCTT against Slc4a9, the z-score is -0.44 (inactive).

Turning to CCUAUGUCACUAAGGCACGTT against Nudt13, the z-score is 0.482 (inactive).

GGGCUUUGUGCCCAACAUGTT against Rtcb: the z-score was 0.278 (inactive).

Turning to GGAGCUAACUGUCAAUGGATT against Usp17la, the z-score is 2.8 (active).

Turning to GGAAAAUUCAGUUUAAUCCTT against Glt8d1, the z-score is 0.438 (inactive).

With CCAUUUCUUUCAGUGGCUGTT against Olfr48, the z-score is -0.47 (inactive).

For GGAUAAACCCUACGUUCUATT against Slc44a4, the z-score was 0.658 (inactive).

As to GGCGGACAGAAAUUAUAGATT against Tnpo3, the z-score was 3.19 (active).

As for GGAUAUGAAACACCAGAUCTT against Naip2, the z-score was -1.89 (inactive).

In the case of UGGAAGCCUUAUGCCGUCUTT against Gpr31b, the z-score was 0.895 (inactive).

As for GCACUACCACUGUCAGCAATT against Ldb3, the z-score is -0.734 (inactive).

On to GGAAGAGGAUAGGCAGGAATT against Gfer, for which the z-score was 2.03 (active).

On to CCACCCUCUUCAUAACAGUTT against Med27, for which the z-score is -0.82 (inactive).

For GGUGAUUGGGAAUUGAAAATT against F3, the z-score is 0.341 (inactive).

For the sequence CCGGUAAUGAGUUCAAGUGTT against Arsa, the z-score is 1.12 (inactive).

With GGAGAUCGACCUGUCUAUGTT against Cep164, the z-score is 0.988 (inactive).
